Measurements published in article PMC4336329 (PLoS ONE, 2015).
Screen size: about 310,000 compounds; about 14,000 (4.5%) showed an effect of 50% or more. Effects have a minus sign here. What follows is part of a selection rich in strong results, with near analogues and random picks from the rest.

Target: human ether-à-go-go-related gene (hERG) potassium channel (human, UniProt Q12809)
Assay: primary screen, population patch clamp on CHO cells stably expressing hERG; higher = less effect of the substance
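Further: peak tail current of the secondary pulse compared with the same well before compound.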

Chain of human ether-à-go-go-related gene (hERG) potassium channel (Q12809 whole entry, looked up): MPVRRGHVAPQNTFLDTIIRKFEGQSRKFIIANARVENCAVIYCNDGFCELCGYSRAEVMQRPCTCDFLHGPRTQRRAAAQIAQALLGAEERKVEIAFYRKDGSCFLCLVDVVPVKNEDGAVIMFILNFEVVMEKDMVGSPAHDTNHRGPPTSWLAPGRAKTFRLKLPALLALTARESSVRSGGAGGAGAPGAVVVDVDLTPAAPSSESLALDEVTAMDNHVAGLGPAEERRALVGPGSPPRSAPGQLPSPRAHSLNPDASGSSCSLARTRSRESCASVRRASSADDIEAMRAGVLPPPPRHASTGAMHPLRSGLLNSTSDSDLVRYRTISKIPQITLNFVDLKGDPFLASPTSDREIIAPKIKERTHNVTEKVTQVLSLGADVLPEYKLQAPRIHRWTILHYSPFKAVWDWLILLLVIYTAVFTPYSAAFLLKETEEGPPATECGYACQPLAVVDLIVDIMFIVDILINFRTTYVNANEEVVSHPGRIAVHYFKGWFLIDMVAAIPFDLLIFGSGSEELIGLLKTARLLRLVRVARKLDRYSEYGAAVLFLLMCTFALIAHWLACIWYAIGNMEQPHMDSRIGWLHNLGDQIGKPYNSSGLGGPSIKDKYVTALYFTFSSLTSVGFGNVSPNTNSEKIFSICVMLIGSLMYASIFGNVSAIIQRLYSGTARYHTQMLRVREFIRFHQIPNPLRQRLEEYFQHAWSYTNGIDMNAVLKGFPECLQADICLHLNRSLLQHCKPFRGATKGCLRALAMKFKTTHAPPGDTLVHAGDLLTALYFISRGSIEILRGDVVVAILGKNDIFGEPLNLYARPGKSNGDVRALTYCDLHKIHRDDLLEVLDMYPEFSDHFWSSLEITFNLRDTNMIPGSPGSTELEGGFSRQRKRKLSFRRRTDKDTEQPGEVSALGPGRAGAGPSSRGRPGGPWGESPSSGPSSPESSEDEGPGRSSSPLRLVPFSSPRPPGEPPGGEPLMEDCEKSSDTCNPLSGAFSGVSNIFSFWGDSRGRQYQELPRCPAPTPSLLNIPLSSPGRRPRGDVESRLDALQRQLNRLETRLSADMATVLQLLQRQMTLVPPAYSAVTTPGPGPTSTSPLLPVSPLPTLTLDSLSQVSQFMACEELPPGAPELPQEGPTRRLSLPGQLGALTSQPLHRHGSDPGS

| Compound | hERG current change (%, negative = inhibition) at 10uM [%] |
| --- | --- |
| COc1cccc(CC(=O)Nc2ccc3nc(C)sc3c2)c1 | 8.73 |
| CCCSc1nnc2n(-c3ccccc3OC)c(=O)c3c4c(sc3n12)CCC4 | -56.8 |
| COc1ccc(OC)c(S(=O)(=O)NCC(c2ccc3c(c2)OCO3)N2CCOCC2)c1 (stereo not shown) | -28.4 |
| CCN1CCCC(NC(=O)c2cc([N+](=O)[O-])ccc2OC)C1.Cl.O (stereo not shown) | -11.8 |
| O=[N+]([O-])c1ccc(Cl)cc1NCCCN1CCOCC1 | 0.725 |
| Cl.O=C(CN1CCCCCC1)N1c2ccccc2Sc2ccc(C(F)(F)F)cc21 | -1.87 |
| CC(Oc1ccc2oc(-c3ccccc3)c(C(=O)O)c2c1)C(=O)O (stereo not shown) | 14.7 |
| CC(C)c1onc(C(=O)N2CCN(C(c3ccccc3)c3ccccc3)CC2)c1[N+](=O)[O-] | 13.6 |
| CCCCn1cnc2c([nH]c3ccccc32)c1=O | 15.7 |
| COCc1nnc(SCC(=O)NCc2ccccc2)n1-c1ccccc1 | -3.33 |
| COc1ccc(NC(=O)CN(C)C(=O)c2cn(-c3ccccc3)nc2-c2ccc(OC)cc2)cc1 | -7.66 |
| O=C(O)C1CC=CCC1C(=O)Nc1cccc(C(=O)N2CCCCC2)c1 (stereo not shown) | -5.25 |
| COc1ccc(CN2CCN(C(=O)c3cccs3)CC2)cc1.O=C(O)C(=O)O | -7.86 |
| CC(C)Nc1nc(SC(C)C(=O)Nc2ccccc2)nc(N(C)C)n1 (stereo not shown) | -51.4 |
| CN(c1cccc(Cl)c1)S(=O)(=O)c1cccc(C(=O)NN2CCOCC2)c1 | -14.1 |
| COc1ccc(-c2nn(-c3ccccc3C)cc2CNCCc2cnc[nH]2)cc1F | -70.6 |
| O=C(O)Cn1c2ccccc2c2ccccc21 | 30.5 |
| CCn1nnc(-c2ccccc2NC(=O)C(F)(F)F)n1 | -9.9 |
| CN(CC(=O)NCCc1ccc(F)cc1)Cc1ccccc1 | -2.73 |
| O=C(CN1CCN(CC(=O)Nc2cccc(F)c2)CC1)Nc1ccc(-c2ccccc2)cc1 | -28.6 |
| COCCCN(C(=O)c1ccco1)c1nc(-c2ccc(OC)cc2)cs1 | 1.81 |
| Cc1cc(Br)c2nc3c(c(C(=O)O)c2c1)CCCCC3 | 4.41 |
| CC(C)c1ccc(C(O)c2cnc(C(C)C)n2C)cc1 (stereo not shown) | -27.5 |

| Compound | hERG current change (%, negative = inhibition) at 10uM [%] |
| --- | --- |
| COc1ccc(-c2csc(N(CCCN(C)C)C(=O)c3ccc(C(C)(C)C)cc3)n2)cc1.Cl | 18 |
| COc1ccc(N2CCN(c3ncnc4sc(C(=O)NCC5CCCO5)c(C)c34)CC2)cc1 (stereo not shown) | -63.4 |
| COc1ccc(/C(O)=C2/C(=O)C(=O)N(CC3CCCO3)C2c2ccc(OC)c(OC)c2)cc1 (stereo not shown) | 1.45 |
| COc1cc(NC(=O)c2cccc(C)c2)c(OC)cc1NC(=O)CN1CCOCC1 | -3.88 |
| CN(C)CCCN(C(=O)c1ccc2c(c1)CCCC2)c1nc2ccc(F)cc2s1.Cl | -66.9 |
| O=C(c1ccc(Cl)cc1)c1cc(-c2ccccn2)c(N2CCOCC2)s1 | -54.9 |
| COc1cccc(C(=O)NC2CC3CCC(C2)N3Cc2ccccc2)c1 (stereo not shown) | -28.7 |
| S=C(NCCN(C1CCCCC1)C1CCCC1)Nc1cccc(Cl)c1 | -71.3 |
| CN(CC(=O)OCC(=O)Nc1ccccc1)S(=O)(=O)c1ccc(Cl)cc1 | -19.9 |
| COc1ccc(C(=O)C2CCCN(Cc3cc(Cl)ccc3O)C2)c(OC)c1 (stereo not shown) | -26.8 |
| Cc1ccc(-n2nc(C)c3c(C)c(CCC(=O)O)c(C)nc32)cc1C | 30.7 |
| O=C(c1ccc(Cl)c(S(=O)(=O)N2CCCCC2)c1)N1CCCCC1 | -31.7 |
| CCN(CC)S(=O)(=O)c1cc(NC(=O)Cc2n[nH]c(=O)c3ccccc23)ccc1C | -21.2 |
| COc1ccc(-c2cc3nc(C)c(CCC(=O)NCc4ccc(F)cc4)c(C)n3n2)c(OC)c1 | -60.4 |
| COc1ccccc1C(=O)NCCC(=O)NCc1ccncc1 | -4.37 |
| Cc1ccc(CNC(=O)c2ccc(Br)o2)cc1 | -18 |
| Cc1cc(C(=O)NC2CCCN(Cc3ccc(Cl)cc3)C2)c(C)o1 (stereo not shown) | -11.9 |
| Cc1c(C)n(Cc2ccccc2)c2ccc(C(=O)NCCN3CCOCC3)cc12 | -3.43 |
| COc1ccc(C(=O)N/C(=C\c2cc(OC)c(OC)cc2[N+](=O)[O-])C(=O)NCCO)cc1 | 17.3 |
| COc1ccccc1C(=O)NC(C)c1cccc2ccccc12 (stereo not shown) | 8.02 |
| O=C(CSc1nccn1-c1ccc(Cl)cc1)N1CCCc2ccccc21 | -11.7 |
| COc1ccc(O)c(CN2CCC(n3nccc3NC(=O)CCOc3ccccc3)CC2)c1 | -60.4 |
| C=CCN1C(=O)c2ccc(C(=O)N3CCN(S(=O)(=O)c4ccccc4Br)CC3)cc2C1=O | -41.2 |

| Compound | hERG current change (%, negative = inhibition) at 10uM [%] |
| --- | --- |
| COC(=O)c1[nH]c2ccc(Br)cc2c1NC(=O)C(C)N1CCN(C2CCCCC2)CC1 (stereo not shown) | -78.2 |
| O=C(CN1CCN(C(=O)c2ccc(-c3nc4ccccc4s3)o2)CC1)Nc1ccc(F)cc1 | -72.3 |
| Cc1cc(C(=O)NC2CCCN(Cc3ccc(Cl)cc3)C2)no1 (stereo not shown) | -34.6 |
| Cc1ccc2[nH]c3c(=O)n(CCCN4CCOCC4)cnc3c2c1 | -17.8 |
| CCN1CCN(c2c(Cl)cccc2NC(=O)c2ccc([N+](=O)[O-])o2)CC1 | -73.9 |
| CCN1CCc2c(sc(NC(=O)c3ccc(S(=O)(=O)N4CCOCC4)cc3)c2C(N)=O)C1 | -21.9 |
| O=C(CCCN=C1NS(=O)(=O)c2ccccc21)OCc1cc([N+](=O)[O-])cc2c1OCOC2 | -14.7 |
| COc1ccc(OCC(O)CN(C)C(=O)C(C)Oc2ccccc2)cc1 (stereo not shown) | 6.31 |
| Cc1ccc(CNC(=O)C2CC(c3cc(C(F)(F)F)cc(C(F)(F)F)c3)=NO2)o1 (stereo not shown) | -12.1 |
| CC(=O)Nc1ccc(-c2csc(Nc3ccc(S(N)(=O)=O)cc3)n2)cc1 | -1.99 |
| CC(C)c1ccc(NC(=O)N2CCCC2C(=O)Nc2ccc(-n3cnnn3)cc2)cc1 (stereo not shown) | -61.8 |
| CCOC(=O)Cn1c(=O)n(CC(=O)OCC)c2ccccc21 | 12.3 |
| COc1ccc(-c2nc(CS(=O)CC(=O)NC3CCCCCC3)c(C)o2)cc1 (stereo not shown) | 10.6 |
| COC(C/C=C\[C@@H](O)[C@H](C)OCc1ccccc1)OC | 25.7 |
| S=C(NCCN1CCCCC1)Nc1ccc(Br)cc1 | -69.1 |
| CC(=O)N1CCN(c2ccc(NC(=O)c3cccc([N+](=O)[O-])c3)cc2)CC1 | -3.59 |
| O=C(CSc1nnc(CNC(=O)c2ccco2)o1)Nc1ccc(F)cc1F | 8.95 |
| CC(C)NCC(O)c1ccc(C2CCCC2)cc1.O=C(O)/C=C\C(=O)O (stereo not shown) | -15.5 |
| CC(/C=N/NC(=O)c1ccncc1)=C\c1ccccc1 | 9.78 |
| Nc1ccncc1 | 5 |
| O=C(NC1CCS(=O)(=O)C1)c1ccc2c(c1)OCO2 (stereo not shown) | 13 |
| O=C(NCCc1ccccc1)C1CCCN(c2ncnc3c2nc2n3CCCCC2)C1 (stereo not shown) | -59.9 |
| CCCCN(CCCC)CCCNC(=O)C1CC(c2cc(C(F)(F)F)cc(C(F)(F)F)c2)=NO1 (stereo not shown) | 3.86 |

| Compound | hERG current change (%, negative = inhibition) at 10uM [%] |
| --- | --- |
| Cc1oc(-c2ccc(Cl)cc2)nc1CS(=O)CC(=O)NC1CC1 (stereo not shown) | 8.75 |
| Cn1ncc2c(Nc3ccc([N+](=O)[O-])cc3)nc(Cl)nc21 | 18.9 |
| COc1ccc(N/N=C(\C#N)C(=N)N2CCOCC2)cc1 | 11.4 |
| CCOC(=O)C1(Cc2cccc(OC)c2)CCN(Cc2ccccc2OC)CC1 | -51.3 |
| C[C@@H](NC(=O)c1nc[nH]c1C(=O)NC1CCN(C(=O)OC(C)(C)C)CC1)c1ccccc1 | -14.4 |
| CCn1c(=O)c([N+](=O)[O-])c(NC2CCS(=O)(=O)C2)c2ccccc21 (stereo not shown) | 5.85 |
| O=C(COc1ccccc1-c1ccccc1)N/N=C/c1cccnc1 | -52.8 |
| O=C(CC1SC(=O)N(c2ccccc2)C1=O)Nc1cccc2ccccc12 (stereo not shown) | 11.7 |
| CCOC(=O)c1c(NC(=O)COC(=O)CCOc2ccccc2C)sc(C(=O)NC)c1C | 20.1 |
| Cc1ccc(-n2c(C)cc(C(=O)NS(=O)(=O)c3ccc(C)cc3)c2C)cc1 | -30.8 |
| CCNc1ccc([N+](=O)[O-])cc1 | 4.89 |
| O=C(COC(=O)C1CCCN1C(=O)c1cccs1)Nc1ccc2c(c1)OCO2 (stereo not shown) | -11.9 |
| COCCn1c(SCC(=O)Nc2c(C)n(C)n(-c3ccccc3)c2=O)nnc1-c1ccncc1 | 5.95 |
| Cc1ccc(Cn2c(SCC(C)C)nc3c2c(=O)n(C)c(=O)n3C)cc1 | 4.03 |
| O=C(c1ccc(C(F)(F)F)cc1)C1CCCN(Cc2ccc(CO)o2)C1 (stereo not shown) | -24.6 |
| O=C(CNS(=O)(=O)c1ccccc1)OCC(=O)c1ccc([N+](=O)[O-])cc1 | -3.22 |
| O=C(NCC(c1cccs1)N1CCOCC1)c1ccccc1NS(=O)(=O)c1ccc(Br)cc1 (stereo not shown) | -38.4 |
| Cc1ccc(C(=O)NCCC(=O)NCc2ccco2)cc1 | 9.59 |
| CC1CCN(C(=O)C2CCN(CC(C)c3ccccc3)CC2)CC1.O=C(O)C(=O)O (stereo not shown) | -13.5 |
| COc1ccc(NC(=O)CN(C)C(=O)c2cn(-c3ccccc3)nc2-c2cccnc2)cc1 | -24.2 |
| O=C(CCc1ccccn1)NC1CCCc2c1cnn2-c1ccc(F)cc1F (stereo not shown) | 3.18 |
| C=CCN1C(=O)/C(=C\c2ccc(Oc3nc(N4CCOCC4)nc(N4CCOCC4)n3)c(OC)c2)SC1=S | 15.9 |
